Assay outcomes deposited in PubChem by The Scripps Research Institute Molecular Screening Center.
In the library only some 0.87% were active in any assay of this set; here they are far more common.
IDE cell inh: cellular human IDE inhibition; P14735; HEK cells, FAbetaB cleavage, fluorescence polarization; inhibition, % at 5.59 µM; 320,000 compounds, 0.41% hits; AID 434962;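 active = percent inhibition above the average of all tested compounds plus 3 SD, set per screening campaign, cut at about 16% in these data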;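 also: IDE supplied by intact live HEK cells; FP after avidin binding of uncleaved biotin substrate so inhibition keeps polarization high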
TLR9-MyD88 inh: TLR9-MyD88 interaction inhibition. 340,000 compounds, 0.21% hits. Q9NR96+Q99836. CHO BLA complementation TLR9-MyD88, CCF4 FRET ratio. inhibition, % at 4.98 µM;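 active = inhibition above the mean over all tested compounds plus 3 SD, cut at about 21% in these data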
Target sequence (Q99836 whole entry, looked up): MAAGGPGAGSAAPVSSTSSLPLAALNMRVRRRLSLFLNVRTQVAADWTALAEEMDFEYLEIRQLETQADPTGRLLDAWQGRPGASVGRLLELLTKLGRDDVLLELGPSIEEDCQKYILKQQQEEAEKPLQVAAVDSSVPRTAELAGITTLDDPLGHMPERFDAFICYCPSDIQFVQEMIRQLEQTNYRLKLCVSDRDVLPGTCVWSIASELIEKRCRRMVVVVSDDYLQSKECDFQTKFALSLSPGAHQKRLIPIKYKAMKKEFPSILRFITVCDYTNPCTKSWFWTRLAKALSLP
Target sequence (Q9NR96 whole entry, looked up): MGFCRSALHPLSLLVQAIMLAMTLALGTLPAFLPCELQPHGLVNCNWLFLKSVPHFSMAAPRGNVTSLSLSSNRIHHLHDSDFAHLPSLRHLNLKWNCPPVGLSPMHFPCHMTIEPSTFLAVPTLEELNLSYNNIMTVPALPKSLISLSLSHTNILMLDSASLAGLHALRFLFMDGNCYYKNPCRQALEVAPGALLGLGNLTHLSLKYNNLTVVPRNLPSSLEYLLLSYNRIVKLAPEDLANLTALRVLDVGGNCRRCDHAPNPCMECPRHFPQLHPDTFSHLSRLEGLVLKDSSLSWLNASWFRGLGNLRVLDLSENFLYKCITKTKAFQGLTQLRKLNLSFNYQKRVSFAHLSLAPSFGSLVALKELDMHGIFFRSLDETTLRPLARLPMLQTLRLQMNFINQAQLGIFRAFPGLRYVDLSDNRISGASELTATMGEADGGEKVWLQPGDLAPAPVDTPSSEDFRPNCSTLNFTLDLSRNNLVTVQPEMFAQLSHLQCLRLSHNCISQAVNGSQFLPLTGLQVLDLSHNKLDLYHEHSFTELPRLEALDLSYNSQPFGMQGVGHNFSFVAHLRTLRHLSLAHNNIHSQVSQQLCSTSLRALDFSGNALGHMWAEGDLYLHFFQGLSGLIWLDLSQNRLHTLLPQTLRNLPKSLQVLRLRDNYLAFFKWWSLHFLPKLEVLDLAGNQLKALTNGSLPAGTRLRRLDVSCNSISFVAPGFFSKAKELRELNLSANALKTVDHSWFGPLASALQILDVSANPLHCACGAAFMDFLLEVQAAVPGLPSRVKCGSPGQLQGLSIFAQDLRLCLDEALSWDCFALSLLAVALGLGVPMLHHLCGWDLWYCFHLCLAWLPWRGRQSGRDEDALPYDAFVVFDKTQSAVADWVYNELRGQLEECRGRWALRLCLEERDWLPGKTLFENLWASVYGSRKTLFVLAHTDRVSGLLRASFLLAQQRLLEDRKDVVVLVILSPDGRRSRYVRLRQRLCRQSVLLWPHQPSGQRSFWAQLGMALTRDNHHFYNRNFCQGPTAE
TLR4-MyD88 BLA: blocks binding of human TLR4 to MyD88; AID 861; 200,000 compounds, 0.18% hits; HeLa CL3-4 TLR4/MyD88 BLA complementation, FRET ratio; inhibition, % at 8.4 µM; in the data active = inhibition above about 25%
NOD2-RIPK2 inh: inhibitors of human NOD2-RIPK2 interaction; CHO BLA complementation NOD2-RIPK2, CCF4 ratio; inhibition, % at 4.98 µM; O43353; 360,000 compounds, 0.38% hits; AID 624267; in the data active = inhibition above about 21%
IDE act: boosts human insulin-degrading enzyme activity in HEK cells | activation, % at 5.96 µM | FAbeta-B cleavage, fluorescence polarization; 0% vehicle, 100% cell-free pure enzyme wells | AID 493087 | P14735 | 340,000 compounds, 0.073% hits;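 active = activation above the mean of all tested compounds plus 3 SD, set per screening campaign, cut at about 17% in these data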
IDE inh confirm: cellular human IDE inhibition, confirmation. shares compounds with IDE cell inh. HEK cells, FAbetaB cleavage, fluorescence polarization. inhibition, % at 5.59 µM. 1,200 compounds, 51% hits. AID 435028;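 active = mean inhibition across triplicate wells above the cutoff set by the earlier primary insulin-degrading enzyme screen, cut at about 16% in these data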
HEK293 tox: kills HEK cells in IDE inhibitor counter-screen. shares compounds with IDE cell inh. HEK293 cytotoxicity, ATP luminescence. inhibition, % at 5.59 µM. 1,200 compounds, 28% hits. AID 449730; in the data active = inhibition above about 22%
TLR9-MyD88 cf: confirmation of human TLR9-MyD88 binding inhibitors; shares compounds with TLR9-MyD88 inh; CHO TLR9/MyD88 BLA complementation, CCF4 FRET ratio; inhibition, % at 4.98 µM; 680 compounds, 51% hits;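 active = mean inhibition across three repeats above about 21% taken from the earlier screen, limit read from the data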;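 also: blue over green emission ratio reports constitutive TLR9 MyD88 association via BLA complementation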
BLA counter-1: beta-lactamase reporter inhibition, counter-screen artifact; shares compounds with TLR9-MyD88 inh; CHO-BLA cells, CCF4 FRET ratio, BLA reporter; inhibition, % at 4.98 µM; 680 compounds, 7% hits; AID 540251;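 active = mean inhibition above a 50% cutoff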;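 also: counterscreen of TLR9-MyD88 hits on CMV-driven BLA in CHO-K1 cells; higher means less blue over green ratio so more BLA blockade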
TLR9 CHO cytotox: counter-screen for TLR9-MyD88 inhibitors: cytotoxicity in CHO cells; shares compounds with TLR9-MyD88 inh; luminescence; AID 588336; inhibition, % at 4.98 µM; 680 compounds, 39% hits; in the data active = inhibition above about 11%
NOD2-RIPK2 conf: NOD2-RIPK2 interaction inhibition confirmed; inhibition, % at 4.98 µM; CHO cells, NOD2-RIPK2 BLA complementation, CCF4 FRET; shares compounds with NOD2-RIPK2 inh; 1,200 compounds, 70% hits; AID 624370;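 active = mean inhibition across replicates above a set limit taken from the earlier primary screen, cut at about 21% in these data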
BLA counter-2: NOD2-RIPK2 counterscreen BLA reporter activity. shares compounds with NOD2-RIPK2 inh. CHO BLA reporter, CCF4 FRET ratio. inhibition, % at 4.98 µM. 1,200 compounds, 57% hits. AID 624371;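 active = mean inhibition above the low-control mean inhibition plus three low-control SD, cut at about 11% in these data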
Numbers stand for hits.

For Cn1c(/C=C/c2ccccc2)nc2ccccc21 the results were IDE cell inh inactive, TLR9-MyD88 inh inactive, TLR4-MyD88 BLA inactive, NOD2-RIPK2 inh inactive and IDE act inactive.
Screening COc1ccc(-n2c(CNC(=O)COc3ccc(Cl)cc3Cl)n[nH]c2=S)cc1 returned IDE cell inh inactive, TLR9-MyD88 inh inactive, TLR4-MyD88 BLA inactive, NOD2-RIPK2 inh inactive and IDE act inactive.
CCOC(=O)c1c(C)nc2sc(C(N)=O)c(N)c2c1-c1ccccc1 was read as IDE cell inh inactive, TLR9-MyD88 inh inactive, TLR4-MyD88 BLA inactive, NOD2-RIPK2 inh inactive and IDE act inactive.
Screening COc1ccc(-n2sc3ccc(F)cc3c2=O)cc1 returned IDE cell inh 58, TLR9-MyD88 inh inactive, NOD2-RIPK2 inh 40, IDE act inactive, IDE inh confirm 35, HEK293 tox 81, NOD2-RIPK2 conf 40 and BLA counter-2 inactive.
Screening Nc1ccc2nc3c(=O)n(C4CCCCC4)c(=O)[nH]c3nc2c1 returned IDE cell inh 57, TLR9-MyD88 inh 35, NOD2-RIPK2 inh 41, IDE act inactive, IDE inh confirm 88, HEK293 tox inactive, TLR9-MyD88 cf inactive, BLA counter-1 inactive, TLR9 CHO cytotox inactive, NOD2-RIPK2 conf 59 and BLA counter-2 66.
For N#CCCN(C(=O)COc1ccc(F)cc1Br)c1ccccc1F the results were IDE cell inh inactive, TLR9-MyD88 inh inactive, TLR4-MyD88 BLA inactive, NOD2-RIPK2 inh inactive and IDE act inactive.
`CCC1=NN2C(=N)/C(=C/c3c(C)nn(-c4ccccc4)c3Cl)C(=O)N=C2S1` gave IDE cell inh inactive, TLR9-MyD88 inh inactive, TLR4-MyD88 BLA inactive, NOD2-RIPK2 inh inactive and IDE act inactive.
c1nc(NCc2ccc3c(c2)OCO3)c2cc(-c3ccoc3)ccc2n1 was read as IDE cell inh inactive, TLR9-MyD88 inh inactive, NOD2-RIPK2 inh inactive and IDE act inactive.
For CC(=O)Nc1ccc(N(C(=O)CNC(=O)c2ccco2)C(C(=O)NC2CCCC2)c2ccco2)cc1 (configuration not stated) the results were IDE cell inh inactive, TLR9-MyD88 inh inactive, NOD2-RIPK2 inh inactive and IDE act inactive.
`Oc1c(C=Nc2ccccc2)sc2ccccc12` gave IDE cell inh inactive, TLR9-MyD88 inh inactive, TLR4-MyD88 BLA inactive, NOD2-RIPK2 inh inactive and IDE act inactive.
COC(=O)c1ccc2c(c1)C(C)(C)C(/C=C/c1ccc(O)cc1)=[N+]2C was read as IDE cell inh 16, TLR9-MyD88 inh inactive, TLR4-MyD88 BLA inactive, NOD2-RIPK2 inh 26, IDE act inactive, IDE inh confirm 21, HEK293 tox 122, NOD2-RIPK2 conf 71 and BLA counter-2 inactive.
For Nc1ccc(C#Cc2ccc3c(=O)c4ccccc4oc3c2)cc1 the results were IDE cell inh inactive, TLR9-MyD88 inh 74, NOD2-RIPK2 inh 67, IDE act inactive, TLR9-MyD88 cf 64, BLA counter-1 70, TLR9 CHO cytotox inactive, NOD2-RIPK2 conf 78 and BLA counter-2 84.
For COc1cc(C2NC(=O)NC3=C2C(=O)OC3)cc(OC)c1OC (configuration not stated) the results were IDE cell inh inactive, TLR9-MyD88 inh inactive, NOD2-RIPK2 inh inactive and IDE act inactive.
Screening O=[N+]([O-])c1ccc(N2N=C(c3ccccc3)CC2c2ccccc2O)cc1 (configuration not stated) returned TLR9-MyD88 inh 40, NOD2-RIPK2 inh 39, IDE act inactive, TLR9-MyD88 cf 33, BLA counter-1 inactive, TLR9 CHO cytotox inactive, NOD2-RIPK2 conf 51 and BLA counter-2 65.
For COc1ccc(S(=O)(=O)Oc2ccc3ccccc3c2)cc1 the results were IDE cell inh inactive, TLR9-MyD88 inh inactive, TLR4-MyD88 BLA inactive, NOD2-RIPK2 inh inactive and IDE act inactive.
`CCN(CC)c1ccc(/C=C2/SC(=O)N(C(C)C)C2=O)o1` gave TLR9-MyD88 inh 31, TLR4-MyD88 BLA inactive, NOD2-RIPK2 inh 65, IDE act inactive, TLR9-MyD88 cf inactive, BLA counter-1 inactive, TLR9 CHO cytotox 61, NOD2-RIPK2 conf 27 and BLA counter-2 15.
`O=C(Nc1ccccc1)N1CCN(c2nc(-c3ccccc3)ns2)CC1` gave IDE cell inh inactive, TLR9-MyD88 inh inactive, NOD2-RIPK2 inh inactive and IDE act inactive.
N#Cc1ccccc1Cn1cc(/C=C/[N+](=O)[O-])c2ccccc21 was read as IDE cell inh 16, TLR9-MyD88 inh inactive, TLR4-MyD88 BLA inactive, NOD2-RIPK2 inh 42, IDE act inactive, IDE inh confirm inactive, HEK293 tox 85, NOD2-RIPK2 conf 70 and BLA counter-2 inactive.
COc1ccc(OC)c(/C=C/c2nc3ccccc3[nH]c2=O)c1 was read as IDE cell inh inactive, TLR9-MyD88 inh 28, NOD2-RIPK2 inh inactive, IDE act inactive, TLR9-MyD88 cf 30, BLA counter-1 inactive and TLR9 CHO cytotox inactive.
C=CC[C@H](CC(=O)OC(C)(C)C)C(=O)OC[C@@H]1CCCN1C(=O)[C@H](CC=C)CC(=O)N[C@H](CO)Cc1ccccc1 was read as IDE cell inh inactive, TLR9-MyD88 inh inactive, NOD2-RIPK2 inh inactive and IDE act inactive.
`CCOC(=O)C1CCN(Cc2ccc(OC)c(C)c2OC)CC1` gave IDE cell inh inactive, TLR9-MyD88 inh inactive, TLR4-MyD88 BLA inactive, NOD2-RIPK2 inh inactive and IDE act inactive.
For COCCn1c(=O)[nH]c2cc(C(=O)Nc3cc(OC)c(OC)c(OC)c3)ccc2c1=O the results were IDE cell inh inactive, TLR9-MyD88 inh inactive, NOD2-RIPK2 inh inactive and IDE act inactive.
For Nc1ccc2nc3c(=O)n(CCc4ccccc4)c(=O)[nH]c3nc2c1 the results were IDE cell inh 32, NOD2-RIPK2 inh 38, IDE inh confirm 63, HEK293 tox inactive, NOD2-RIPK2 conf 36 and BLA counter-2 35.
`Cc1ccc(C)c(-n2sc3ccc(F)cc3c2=O)c1` gave IDE cell inh 36, TLR9-MyD88 inh 31, NOD2-RIPK2 inh 26, IDE act inactive, IDE inh confirm 19, HEK293 tox 69, TLR9-MyD88 cf inactive, BLA counter-1 inactive, TLR9 CHO cytotox 43, NOD2-RIPK2 conf 33 and BLA counter-2 15.
Screening COc1ccc2oc(=O)c(-c3nnc(N)s3)cc2c1 returned IDE cell inh inactive, TLR9-MyD88 inh 21, TLR4-MyD88 BLA inactive, NOD2-RIPK2 inh inactive, IDE act inactive, TLR9-MyD88 cf inactive, BLA counter-1 inactive and TLR9 CHO cytotox inactive.
